Rows were chosen to be rich in hits. Some 4% of all compounds tested hit in one or more screens of this group.
TIM10 inh: growth inhibitors of isogenic TIM10 control yeast, primary screen, counter-screen for tim10-1 yeast inhibitor project, luminescence, uHTS | 1.4% of 330,000 active | inhibition, % at 10 µM | S. cerevisiae TIM10 strain growth, BacTiter-Glo luminescence, 24 h;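 active = inhibition of 40% or more at the single tested concentration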;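 also: wild-type TIM10 isogenic control strain grown at permissive 25 °C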
NALP1 yeast inh: NALP1 inflammasome inhibitors in reconstituted yeast, colorimetric, S. cerevisiae, triplicate retest | S. cerevisiae NALP1/ASC/caspase-1 growth, X-gal OD620, 72 h | inhibition, % at 10 µM | 0.61% of 280,000 active; in the data active = inhibition mostly above about 24%, no sharp cut-off; inactive = mostly below about 32%
tim23-1 inh: growth inhibitors of tim23-1 mutant yeast, primary screen, luminescence, uHTS | S. cerevisiae tim23-1 growth, BacTiter-Glo luminescence, 24 h | inhibition, % at 20 µM | 1.3% of 330,000 active;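 active = growth inhibition of the mutant yeast at or above 50%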;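 also: temperature-sensitive mutant grown at 25 °C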
NLRP3 yeast inh: NALP3 inflammasome inhibitors in reconstituted yeast, primary screen, luminescence, uHTS; inhibition, % at 10 µM; Yeast reconstituted NLRP3/ASC/caspase-1, beta-gal luminescence, 24 h; AID 2825, 2010; 0.39% of 330,000 active;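 active = inhibition of 50% or more; inactive = inhibition below 50%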
tim10-1 inh: growth inhibitors of tim10-1 mutant yeast, primary screen, luminescence, uHTS. inhibition, % at 20 µM. S. cerevisiae tim10-1 ts strain growth, BacTiter-Glo, 24 h. 2.2% of 330,000 active. AID 463190, 2010;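 active = inhibition of at least 40%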;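 also: mutant grown at 25 °C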
NALP3 confirm: NALP3 inhibitors retested in yeast, confirmation, luminescence, single concentration; yeast expressing human NALP3; 81% of 1,300 active; inhibition, % at 10 µM; shares compounds with NLRP3 yeast inh; AID 435006, 2010; in the data active = inhibition above about 48%
Casp1-ASC yeast: CASP1-PYCARD signaling inhibition in yeast, confirmatory test, counterassay for NLRP3 inhibitor program, one-dose | shares compounds with NLRP3 yeast inh | yeast expressing Caspase-1-ASC, luminescence counter screen | inhibition, % at 10 µM | 66% of 1,000 active | AID 488784, 2010
NALP3 yeast rt: NALP3 inhibitors in yeast, repeat test, confirmation, luminescence, single concentration, retest; inhibition, % at 10 µM; AID 488794, 2010; yeast expressing human NALP3, luminescence read-out; shares compounds with NLRP3 yeast inh; 53% of 1,000 active
A number is an active result; n = inactive; x = no result shown. Rule as the data show it, unless noted: active = inhibition above about 50%; inactive = the rest.

SMILES	TIM10 inh	NALP1 yeast inh	tim23-1 inh	NLRP3 yeast inh	tim10-1 inh	NALP3 confirm	Casp1-ASC yeast	NALP3 yeast rt
COC(=O)C12CCC3(SCCS3)C(C(=O)OC)(CCC13SCCS3)C2	n	n	n	58	n	n	x	x
Cc1ccc(C)c(NC(=S)NNC(=O)c2csc3c2CCCC3)c1	n	n	n	n	n	x	x	x
Cc1cc(C)c(S(=O)(=O)NCCc2ccncc2)c(C)c1	n	n	n	n	n	x	x	x
COc1ccc(NC2CCCN(C(=O)c3cn(C)c4ccccc34)C2)cc1 (centres undefined)	n	n	n	n	n	x	x	x
N#Cc1nc(COc2ccccc2)oc1N1CCCC1	n	n	n	75	n	49	79	64
Cc1ccc(/C=C2/SC(=S)N(C3CCCCC3)C2=O)o1	n	n	n	n	n	x	x	x
O=C(Cc1ccc(Br)cc1)NCCc1ccc(Cl)cc1Cl	n	n	n	n	n	x	x	x
O=C(COc1c(Br)cc(Br)c2cccnc12)N1CCCCC1	n	n	n	n	n	x	x	x
CCOc1cc(C)c(S(=O)(=O)N2CCCC2)cc1C	n	n	n	82.9	n	79.6	90.4	81.0
CC(C)(C)c1ccc(C(=O)NC(=S)N2CCCC2)cc1	n	n	n	63	n	49	80	71
Nc1ncc(Br)cc1S(=O)(=O)NC1CCCCC1	n	n	n	n	n	x	x	x
O=C(COc1ccc(F)cc1)NCC1(N2CCCCC2)CCCCC1	n	x	n	n	n	x	x	x
O=C(COc1ccc(Cl)cc1)Nc1cccc(-c2ccc(N3CCOCC3)nn2)c1	n	x	n	61.3	n	75.0	n	n
Clc1ccc(SCc2cc(N3CCOCC3)nc(-c3ccccn3)n2)cc1	n	n	n	51	n	57	55	54
O=C(Nc1ccc([N+](=O)[O-])cc1)Nc1ccc(Cl)cc1F	n	n	n	76	n	49	n	n
COc1ccc2occ(C(=O)c3ccc(N)cc3)c2c1	n	n	n	57	n	69	n	n
CC(C)Cn1c(N)c(C=O)c(=O)[nH]c1=O	n	n	n	n	n	x	x	x
COC(=O)c1ccc2[nH]c3c(c2c1)CC(C)CC3 (centres undefined)	n	x	n	n	n	x	x	x
CC(=O)N(/N=C1\Sc2ccccc2C1=O)c1ccccc1C	n	n	n	54	n	48	n	n
Cc1ccc(C(=O)Nc2c(C)cc(-c3ccccc3)oc2=O)cc1	n	n	n	n	n	x	x	x
Cc1cc(S(=O)(=O)N2CCCCCC2)c(Cl)cc1Cl	n	n	n	61.4	n	64.3	70.5	n
COc1ccc(C(=O)c2cc([N+](=O)[O-])ccc2N2CCCC2)cc1	n	n	n	56	n	n	x	x
COc1ccc2[nH]c(C)c(CCNC(=S)Nc3cccc(C)c3)c2c1	n	n	n	n	n	x	x	x
CCCCCn1c(=N)c(S(=O)(=O)c2ccc(Br)cc2)cc2c(=O)n3cccc(C)c3nc21	n	n	n	n	n	x	x	x
Cc1ccc(NC(=O)CN2CCN(CCN=CC3=C(O)CC(C)(C)CC3=O)CC2)cc1	n	n	n	55	n	58	n	n
SMILES	TIM10 inh	NALP1 yeast inh	tim23-1 inh	NLRP3 yeast inh	tim10-1 inh	NALP3 confirm	Casp1-ASC yeast	NALP3 yeast rt
Cc1ccc(NC(=S)NNC(C)(C)C)cc1	n	n	n	51	n	n	61	n
COc1cccc(CN(C)C(=O)COc2ccc(C(=O)c3ccc(Cl)cc3)cc2)c1OC	n	n	n	n	n	x	x	x
O=c1cc(CSc2ccc(Cl)cc2)nc(-c2ccccn2)[nH]1	n	n	n	64	n	84	97	91
CN1CC(c2ccccc2)Oc2ccccc2C1=S (centres undefined)	n	x	n	n	n	x	x	x
O=c1c2cc(Cl)ccc2nc(-c2ccc(Cl)c(Cl)c2)n1O	n	x	n	n	n	x	x	x
Brc1ccc2c(c1)CN1CCCC1=N2	n	n	n	63	n	80	53	51
CC(/C=N/NC(=O)Cc1cccs1)=C\c1ccccc1	n	n	n	n	n	x	x	x
O=C(C[n+]1ccccc1)N/N=C/c1cc(Br)ccc1O	n	n	n	64	n	66	51	66
COc1cccc2cc(C(=O)c3ccccc3)oc12	n	n	n	50	n	n	x	x
OC(CNCCc1ccc(C(F)(F)F)cc1)COc1cccc2ccccc12 (centres undefined)	n	103	n	n	n	x	x	x
CN(C)CCCN(C(=O)CCc1ccccc1)c1nc2ccc(Cl)cc2s1	n	64	n	n	n	x	x	x
Cc1cccc(N2CCN(C(=O)C3CCN(S(=O)(=O)c4cccc5cccnc45)CC3)CC2C)c1 (centres undefined)	n	n	n	n	n	x	x	x
Cc1cccc(C(=O)Nc2scc(-c3ccc(Br)cc3)c2C(=O)O)c1	n	x	n	61.0	n	61.2	n	n
CC(=O)c1ccc(Nc2cc(C)nc3c(C)cccc23)cc1	n	28	n	n	n	x	x	x
c1ccc(N2CCCCC2)c(Nc2nc3ccccc3n3cnnc23)c1	n	n	n	n	n	x	x	x
CCN=C1SC(CC(=O)Nc2sc(C)c(C)c2C(=O)OC)C(=O)N1CC (centres undefined)	n	n	n	56	n	64	64	52
CCc1nn(-c2ccccc2)c(N)c1C#N	n	n	n	n	n	x	x	x
Cc1ccc(NC(=S)NC(=O)C2CCCCC2)c(Br)c1	n	x	n	n	n	x	x	x
O=C(COc1ccc(Br)cc1Br)NC1CCCC1	n	n	n	62	n	56	53	n
NCCc1nnc(SCc2ccc(F)cc2)o1	n	n	n	58.9	n	73.8	57.5	61.2
N#Cc1nc(COc2ccc(Br)cc2)oc1N1CCCC1	n	n	n	54	n	62	50	n
Cc1cc(C)cc(C(=O)Nc2nc3ccccc3[nH]2)c1	n	n	n	52.1	n	52.5	60.6	n
COc1ccc(NC(=O)C2CC(=O)n3cnnc3S2)cc1 (centres undefined)	n	n	n	n	n	x	x	x
CCOC(=O)c1c(-c2ccccc2)nc2ccccn12	n	87	n	97	n	99	99	99
COCCN(C(=O)CCC(=O)Nc1ccccn1)C(C(=O)NCCC(C)C)c1ccc(C)cc1 (centres undefined)	n	n	n	n	n	x	x	x
c1ccc(COc2cccc(CN3CCc4ccccc4C3)c2)cc1	n	n	n	n	n	x	x	x
O=C(Nc1ccc(F)cc1)c1ccc(S(=O)(=O)N2CCCC2)cc1	n	n	n	n	n	x	x	x

Source: PubChem
